Assay results from PubChem BioAssay.
The source made the active and inactive calls.

Experiments:
[1] = tested on: Plasmodium falciparum Sir2 (PF13_0152, Sir2A); assay: pfSir2 binders on small-molecule microarrays, primary screen, biochemical, small-molecule microarray, 635 nm fluorescence (AID 1098); conditions: small-molecule microarray binding, fluorescence 635 nm; higher = more signal;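 also: score merges spot fluorescence intensity with its signal-to-noise ratio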
[2] = small-molecule microarray binders of probe aDKK1, primary screen, biochemical, biotinylated probe, 635/667 nm fluorescence (AID 1099); conditions: higher = more signal;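 also: score merges 667nm spot fluorescence with signal to noise across triplicate slides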
[3] = small-molecule microarray binders of probe aCHRDL2, primary screen, biochemical, biotinylated probe, 635/667 nm fluorescence (AID 1100); conditions: higher = more signal
[4] = splicing luciferase reporter signal modulators, primary screen, spliceosome inhibition project, cell-based, HEK293, splice +/- reporter (AID 1101); conditions: luminescence, 24 h, higher = more signal, called active from +8 up or from −8 down;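 also: HEK293 cells carrying a splicing-competent luciferase reporter gene; test concentration not given here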
[5] = target: Fibroblast growth factor 10 (Homo sapiens) (UniProt O15520); assay: FGF10 binders on small-molecule microarrays, primary screen, biochemical, small-molecule microarray, 635 nm fluorescence (AID 1102); conditions: FGF10 binding, fluorescence 635 nm, higher = more signal
Fibroblast growth factor 10 (Homo sapiens), sequence (O15520 whole entry, looked up): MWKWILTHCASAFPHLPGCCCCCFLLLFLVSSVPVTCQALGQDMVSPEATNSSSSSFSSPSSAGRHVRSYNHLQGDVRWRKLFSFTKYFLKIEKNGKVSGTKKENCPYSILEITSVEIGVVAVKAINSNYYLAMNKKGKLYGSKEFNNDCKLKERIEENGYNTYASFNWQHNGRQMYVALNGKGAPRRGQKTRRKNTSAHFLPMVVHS

[6] = tested on: glycogen synthase kinase-3 (GSK3A per assay name; protocol says GSK3B); assay: GSK3 binders on small-molecule microarrays, primary screen, biochemical, small-molecule microarray, 635 nm fluorescence, GSK3A (AID 1103); conditions: small-molecule microarray binding, fluorescence 635 nm; higher = more signal; also: the record names both GSK3A and GSK3B
[7] = target: Epidermal growth factor receptor (Homo sapiens) (UniProt P00533); assay: EGFR binders on small-molecule microarrays, primary screen, biochemical, small-molecule microarray, 635 nm fluorescence (AID 1104); conditions: EGFR binding, higher = more signal;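 also: score merges 667 nm emission intensity with spot signal to noise over triplicate slides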
Epidermal growth factor receptor (Homo sapiens), sequence (P00533 whole entry, looked up): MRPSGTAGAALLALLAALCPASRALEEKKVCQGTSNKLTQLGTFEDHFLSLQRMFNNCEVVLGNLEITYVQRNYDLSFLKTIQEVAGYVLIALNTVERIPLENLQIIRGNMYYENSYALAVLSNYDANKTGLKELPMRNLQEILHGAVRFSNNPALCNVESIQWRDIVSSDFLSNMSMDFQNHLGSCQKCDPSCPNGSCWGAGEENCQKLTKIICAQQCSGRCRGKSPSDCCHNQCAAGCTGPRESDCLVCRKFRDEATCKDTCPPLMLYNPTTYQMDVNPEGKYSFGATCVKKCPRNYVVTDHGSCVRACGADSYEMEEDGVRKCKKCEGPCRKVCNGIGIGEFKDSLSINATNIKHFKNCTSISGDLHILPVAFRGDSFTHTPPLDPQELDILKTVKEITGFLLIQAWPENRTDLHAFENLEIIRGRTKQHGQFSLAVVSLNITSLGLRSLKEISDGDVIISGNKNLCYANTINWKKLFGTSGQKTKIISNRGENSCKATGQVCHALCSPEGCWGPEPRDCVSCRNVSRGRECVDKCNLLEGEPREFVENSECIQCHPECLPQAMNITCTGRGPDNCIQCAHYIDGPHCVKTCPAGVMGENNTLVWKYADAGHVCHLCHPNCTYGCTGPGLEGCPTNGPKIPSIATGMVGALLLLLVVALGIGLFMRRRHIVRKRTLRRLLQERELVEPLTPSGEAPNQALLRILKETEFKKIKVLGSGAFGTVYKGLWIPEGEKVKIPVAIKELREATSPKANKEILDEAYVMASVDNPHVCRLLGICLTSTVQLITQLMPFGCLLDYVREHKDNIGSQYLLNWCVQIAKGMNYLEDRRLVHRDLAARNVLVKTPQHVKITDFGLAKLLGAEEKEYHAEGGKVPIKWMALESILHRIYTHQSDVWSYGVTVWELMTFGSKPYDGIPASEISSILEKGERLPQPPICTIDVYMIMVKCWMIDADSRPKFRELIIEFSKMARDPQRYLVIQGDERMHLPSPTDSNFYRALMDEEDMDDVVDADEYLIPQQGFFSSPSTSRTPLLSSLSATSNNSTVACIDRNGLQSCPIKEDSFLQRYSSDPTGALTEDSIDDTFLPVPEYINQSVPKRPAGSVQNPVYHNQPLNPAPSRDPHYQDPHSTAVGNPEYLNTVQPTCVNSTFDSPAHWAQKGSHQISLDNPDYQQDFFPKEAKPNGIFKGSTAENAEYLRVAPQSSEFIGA

[8] = target: Follistatin-related protein 3 (Homo sapiens) (UniProt O95633); assay: FSTL3 binders on small-molecule microarrays, primary screen, biochemical, small-molecule microarray, 635 nm fluorescence (AID 1105); conditions: FSTL3 binding, higher = more signal;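 also: score merges emission near 667 nm and signal to noise per printed spot across three slides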
Follistatin-related protein 3 (Homo sapiens), sequence (O95633 whole entry, looked up): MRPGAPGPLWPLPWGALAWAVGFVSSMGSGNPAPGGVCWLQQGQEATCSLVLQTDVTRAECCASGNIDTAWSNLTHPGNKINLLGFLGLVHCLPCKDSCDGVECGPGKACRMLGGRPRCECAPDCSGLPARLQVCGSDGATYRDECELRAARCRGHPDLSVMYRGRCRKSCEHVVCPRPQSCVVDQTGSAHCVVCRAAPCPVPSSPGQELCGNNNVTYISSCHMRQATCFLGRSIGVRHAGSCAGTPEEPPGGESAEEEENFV

[9] = target: Dickkopf-related protein 1 (Homo sapiens) (UniProt O94907); assay: DKK1 binders on small-molecule microarrays, primary screen, biochemical, small-molecule microarray, 635 nm fluorescence scan (AID 1106); conditions: DKK1 binding, higher = more signal;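 also: score merges emission near 667 nm with signal to noise over three replicate slides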
Dickkopf-related protein 1 (Homo sapiens), sequence (O94907 whole entry, looked up): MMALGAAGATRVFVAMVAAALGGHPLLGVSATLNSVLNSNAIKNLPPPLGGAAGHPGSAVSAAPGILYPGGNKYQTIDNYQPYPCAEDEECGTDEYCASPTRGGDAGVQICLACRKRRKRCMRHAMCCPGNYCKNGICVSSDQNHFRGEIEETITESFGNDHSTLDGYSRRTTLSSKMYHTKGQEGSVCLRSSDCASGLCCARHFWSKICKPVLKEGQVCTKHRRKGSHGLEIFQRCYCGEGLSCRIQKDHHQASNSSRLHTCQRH

[10] = tested on: Inhibin beta A chain (activin A); assay: INHBA (activin A) binders on microarrays, primary screen, biochemical, small-molecule microarray, 635 nm fluorescence scan (AID 1107); conditions: small-molecule microarray binding, higher = more signal;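 also: mouse activin A protein probed at 4.33 µg/mL on printed slides; score merges bound-protein fluorescence near 667 nm with spot signal-to-noise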
[11] = tested on: Human papillomavirus type 1a protein E7 (residues 44-93); assay: HPV1a E7 fragment binders on microarrays, primary screen, biochemical, small-molecule microarray, residues 44-93, 635 nm fluorescence (AID 1108); conditions: small-molecule microarray binding, fluorescence 635 nm; higher = more signal;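 also: E7 fragment applied at 1 µg/mL in TBST for 1 h at 4 C; score combines spot fluorescence with its signal to noise ratio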
[12] = modulators of HCV replicon luciferase signal, primary screen, HCV replication inhibitor project, Huh7 cells, luciferase reporter (AID 1109); conditions: 48 h, higher = more signal;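 also: huh7 hepatoma cells harbouring a luciferase neomycin HCV replicon reporter; luciferase luminescence as measure of HCV replicon replication; test concentration not given here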
[13] = target: Left-right determination factor 2 (Homo sapiens) (UniProt O00292); assay: LEFTY2 binders on small-molecule microarrays, primary screen, biochemical, small-molecule microarray, 635 nm fluorescence scan (AID 1110); conditions: LEFTY2 binding, higher = more signal
Left-right determination factor 2 (Homo sapiens), sequence (O00292 whole entry, looked up): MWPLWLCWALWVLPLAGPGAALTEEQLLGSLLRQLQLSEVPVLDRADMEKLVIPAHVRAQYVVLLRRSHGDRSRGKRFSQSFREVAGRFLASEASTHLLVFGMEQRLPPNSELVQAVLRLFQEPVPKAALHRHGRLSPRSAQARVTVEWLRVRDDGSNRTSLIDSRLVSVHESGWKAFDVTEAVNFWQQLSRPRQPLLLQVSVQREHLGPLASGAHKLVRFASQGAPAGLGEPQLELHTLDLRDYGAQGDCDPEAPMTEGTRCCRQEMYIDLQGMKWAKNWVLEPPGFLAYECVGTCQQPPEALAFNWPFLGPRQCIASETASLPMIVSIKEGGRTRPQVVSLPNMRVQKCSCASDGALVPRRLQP

[14] = target: Calmodulin-1 (Homo sapiens) (UniProt P0DP23); assay: CALM1 binders on microarrays, EGTA buffer, profiling panel, biochemical, small-molecule microarray, Cy5-labelled CALM1 (AID 1111); conditions: Cy5-CALM1 binding fluorescence, higher = more signal;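 also: labelled calmodulin applied in Tris saline Tween buffer holding calcium plus EGTA and DTT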
[15] = target: Calmodulin-1 (Homo sapiens) (UniProt P0DP23); assay: calcium-bound CALM1 binders on microarrays, profiling panel, artefact control for SMM control-protein annotation, biochemical, small-molecule microarray, Cy5-labelled CALM1, plus calcium (AID 1112); conditions: Cy5-CALM1 binding fluorescence, higher = more signal;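 also: score merges spot fluorescence with signal to noise from triplicate slides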
[16] = small-molecule microarray binders of probe aWnt5a, primary screen, biochemical, biotinylated probe, 635/667 nm fluorescence (AID 1113); conditions: higher = more signal;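 also: score merges 667 nm fluorescence intensity with signal-to-noise per printed feature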
[17] = small-molecule microarray binders of probe aShh, primary screen, biochemical, biotinylated probe, 635/667 nm fluorescence (AID 1114); conditions: higher = more signal;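 also: probe is biotin-labelled aShh protein from a stem cell growth factor screen; measures binding of labelled protein to compounds printed on the slide; score merges feature fluorescence at 667 nm with signal-to-noise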
[18] = small-molecule microarray binders of probe aNog, primary screen, biochemical, biotinylated probe, 635/667 nm fluorescence (AID 1115); conditions: higher = more signal;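 also: probe is biotinylated aNog protein used at 0.15 µg/mL for 1 h at 4 C; z-score combines 667 nm fluorescence of each spot with its signal to noise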
[19] = target: Torsin-1A-interacting protein 1 (Homo sapiens) (UniProt Q5JTV8); assay: LAP1 binders from COS7 cell lysate, primary screen, small-molecule microarray, 635/667 nm fluorescence (AID 1116); conditions: COS7-hLAP1 lysate binding, 635 nm fluorescence, higher = more signal
Torsin-1A-interacting protein 1 (Homo sapiens), sequence (Q5JTV8 whole entry, looked up): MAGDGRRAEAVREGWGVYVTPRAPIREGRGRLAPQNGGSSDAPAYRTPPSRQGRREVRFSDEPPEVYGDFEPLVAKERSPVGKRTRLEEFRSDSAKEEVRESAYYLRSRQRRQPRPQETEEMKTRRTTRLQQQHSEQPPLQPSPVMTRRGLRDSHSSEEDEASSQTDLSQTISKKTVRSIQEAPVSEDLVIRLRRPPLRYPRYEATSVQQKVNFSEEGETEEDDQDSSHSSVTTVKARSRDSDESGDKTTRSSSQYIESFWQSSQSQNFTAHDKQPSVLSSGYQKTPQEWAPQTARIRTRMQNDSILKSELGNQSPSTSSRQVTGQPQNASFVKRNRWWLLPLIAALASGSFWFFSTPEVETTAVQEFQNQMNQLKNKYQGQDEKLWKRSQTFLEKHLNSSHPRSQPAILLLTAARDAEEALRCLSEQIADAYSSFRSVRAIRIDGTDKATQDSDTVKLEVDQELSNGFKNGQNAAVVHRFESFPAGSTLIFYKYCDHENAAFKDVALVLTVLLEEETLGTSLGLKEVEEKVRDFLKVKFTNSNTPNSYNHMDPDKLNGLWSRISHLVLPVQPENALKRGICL

[20] = target: Alpha-bungarotoxin (Bungarus multicinctus) (UniProt P60615); assay: alpha-bungarotoxin binders on microarray, profiling panel, artefact control for SMM control protein annotation, biochemical, small-molecule microarray, Alexa647 label, 635/667 nm fluorescence (AID 1117); conditions: alpha-BTX-A647 binding fluorescence, higher = more signal
Alpha-bungarotoxin (Bungarus multicinctus), sequence (P60615 whole entry, looked up): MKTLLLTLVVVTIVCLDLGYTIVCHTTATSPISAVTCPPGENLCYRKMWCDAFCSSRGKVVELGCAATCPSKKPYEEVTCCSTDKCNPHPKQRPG

| SMILES | composite z-score [1] | composite z-score [2] | composite z-score [3] | z-score [4] | composite z-score [5] | composite z-score [6] | composite z-score [7] | composite z-score [8] | composite z-score [9] | composite z-score [10] | composite z-score [11] | z-score [12] | composite z-score [13] | composite z-score [14] | composite z-score [15] | composite z-score [16] | composite z-score [17] | composite z-score [18] | composite z-score [19] | composite z-score [20] |
| --- | --- | --- | --- | --- | --- | --- | --- | --- | --- | --- | --- | --- | --- | --- | --- | --- | --- | --- | --- | --- |
| COc1cccc([C@H]2Oc3ccc(OC)cc3C(=NO[C@@H](C)c3cc(-c4c(C)cc(C)cc4C)no3)[C@@H]2O)c1 | 0.288 | 0.838 | 1.53 | -0.328 (inactive) | -1.66 | -0.532 | -2.38 | -1.99 | -3.26 | 0.313 | -0.355 | -1.71 | -2.35 | -0.831 | 0.668 | -0.172 | -0.195 | 0.0983 | -0.589 | -0.628 |
| CON=C(C)CCN1CCCCc2nc(C)c(C)cc21 | 0.636 | -0.144 | -0.0831 | 0.248 (inactive) | 0.443 | 0.213 | 0.657 | 0.507 | 0.881 | 1.52 | -0.111 | -0.319 | 0.679 | -0.327 | -0.817 | 0.11 | -0.147 | -0.337 | 0.445 | -0.0996 |
| CC(C)=NOC(C)CN1CCCCc2nc(C)c(C)cc21 (stereo not given) | 0.284 | -0.261 | -0.331 | 0.19 (inactive) | 0.151 | 0.0285 | 0.468 | 0.473 | 0.619 | 1.04 | 0.103 | -0.594 | 0.576 | -0.254 | -0.66 | -0.113 | -0.0769 | -0.198 | 0.605 | -0.265 |
| CC(=O)OC[C@H]1O[C@H](CC=NOCC[C@@H]2C=C[C@H](OC(C)=O)[C@@H](COC(C)=O)O2)C=C[C@@H]1OC(C)=O | 0.892 | 0.771 | -0.752 | 0.525 (inactive) | 1.08 | 0.93 | 0.914 | 0.716 | 0.864 | 0.103 | 1.02 | 0.111 | 0.888 | -0.981 | -0.171 | -0.001 | -0.0904 | -0.216 | -0.0873 | 0.408 |
| C[C@H]1CC[C@@H](C(=O)O)N[C@@H]1c1ccc(C#Cc2ccccc2)cc1 | 0.194 | 0.0274 | -0.273 | 0.29 (inactive) | 1.24 | 1.1 | 0.935 | 1.31 | 1.07 | 1.01 | 0.942 | -4.69 | 0.753 | 0.119 | -0.332 | -0.0203 | -0.154 | -0.256 | 0.666 | 0.966 |
| O=C1[C@H]2[C@H]3[C@H](O)[C@H](O)CC(=NO[C@@H]4O[C@H](CO)[C@@H](O)[C@H](O)[C@H]4O)[C@@H]3CC[C@H]2C(=O)N1C1CCCCC1 | 0.203 | -0.275 | -0.458 | -0.155 (inactive) | 0.57 | 0.607 | 0.46 | 0.542 | 0.353 | -0.224 | 0.578 | -0.0851 | 0.616 | 0.159 | -0.616 | 0.0101 | -0.0593 | -0.198 | 0.0912 | 0.0069 |
| CCN1C(=O)[C@H]2[C@H]3[C@H](O)[C@H](O)CC(=NOC[C@@H](O)[C@H]4O[C@@H]5OC(C)(C)O[C@@H]5[C@H]4O)[C@@H]3CC[C@H]2C1=O | 1.03 | -0.242 | -0.461 | 0.217 (inactive) | 0.203 | -0.246 | 0.227 | 0.24 | 0.284 | 0.46 | -0.629 | -0.299 | 0.484 | -0.154 | -0.324 | -0.096 | -0.0289 | -0.0733 | -0.209 | 0.0203 |
| C[C@@H]1CC[C@H]2C(=O)O[C@@H](CN=[N+]=[N-])CN2[C@H]1c1ccc(Br)cc1 | 0.584 | 0.0195 | -0.669 | 0.659 (inactive) | 0.382 | 0.636 | 0.343 | 0.345 | 0.857 | 0.455 | 1.23 | -4.98 | 0.672 | 0.169 | -0.425 | -0.262 | -0.32 | -0.571 | 0.0942 | 0.601 |
| COC(=O)[C@H](C)NC(=O)CCC1CC(OC(=O)NCc2ccc3c(c2)OCO3)CC2(CCCC(COC(=O)NCCCN3CCCC3=O)O2)O1 (stereo not given in full) | 0.842 | -0.286 | -0.189 | 0.245 (inactive) | 0.601 | 1.28 | 0.638 | 0.856 | 1.41 | -0.109 | 1.32 | -1.87 | 0.849 | 0.924 | -0.151 | -0.0644 | -0.186 | 0.0215 | 0.286 | 0.88 |
| Cc1cc2c(nc1C)CCCCN2CC(O)CN1CCCc2nc(-c3ccc(Br)cc3)ccc21 (stereo not given) | 0.704 | -0.0514 | -0.332 | 0.0168 (inactive) | 0.874 | 0.62 | 0.597 | 1.21 | 0.446 | 0.481 | 0.599 | -0.116 | 0.615 | 0.114 | -0.823 | 0.093 | 0.304 | 0.17 | 0.404 | 0.888 |
| COC(=O)CC=C[C@@H](C)[C@@H](C=NOC[C@@H](O)[C@H]1O[C@@H]2OC(C)(C)O[C@@H]2[C@H]1O)OC | 0.42 | -0.0276 | -0.673 | -0.123 (inactive) | 0.247 | 0.589 | 0.496 | 0.115 | 0.56 | -0.16 | 0.416 | -0.594 | 0.638 | -0.139 | -0.565 | -0.012 | -0.0035 | -0.234 | 0.422 | 0.265 |
